Screening results deposited in PubChem BioAssay by National Center for Advancing Translational Sciences (NCATS).
This is a sample that favours compounds with a hit; in the whole collection about 7.9% have one here.
HT1080 IDH1KD tx: kills HT-1080 cells with IDH1 knockdown. Potency, µM (top dose mostly 46.1 µM), hits mostly cytotoxic. AID 686971. 2% of 360,000 active. HT-1080 IDH1 knockdown viability, ATP luminescence, 48 h
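Cytotoxicity counter-line: IDH1KD HT-1080, 48 h, CellTiter-Glo. Curves classed by r2, magnitude and activity.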
MCF10A rerep: induces DNA re-replication in MCF 10a normal breast cells; MCF 10A DNA re-replication, Hoechst nuclear intensity, 48 h; Potency, µM (highest dose often 46.1 µM), hits mostly activators; 2.9% of 350,000 active; also: nearly all actives have a fitted effect of over 50% in size
KB-V1 MDR tox: kills drug-selected multidrug resistant KB-V1 cells; KB-V1 MDR cells viability, CellTiter-Glo, 72 h; Potency, µM (titrated, usually from 46.1 µM), most hits filed as cytotoxic; 3.4% of 400,000 active; AID 1347076; also: nearly all actives have a fitted effect of over 60% in size
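Luminescent ATP read-out (CellTiter-Glo, 10 min) measures survival of drug-selected KB-V1 MDR cells after 72 h, 37 degrees C compound exposure. Medium: phenol-red-free DMEM, 10% FBS. Values from fitted concentration-response curves.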
KB-3-1 tox: kills parental KB-3-1 adenocarcinoma cells; AID 1347075; Potency, µM (series often up to 46.1 µM), usual class: cytotoxic; KB-3-1 viability, CellTiter-Glo ATP luminescence, 72 h; 1.4% of 400,000 active; also: nearly all actives have a fitted effect of over 60% in size
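Viability of parental KB-3-1 cells, measured by CellTiter-Glo luminescence, followed a 72 h incubation at 37 °C with pinned compounds in phenol-red-free DMEM containing 10% FBS.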
HT1080-NT tox: kills 2HG-producing HT-1080-NT fibrosarcoma cells; HT-1080-NT fibrosarcoma viability, CellTiter-Glo ATP luminescence, 48 h; Potency, µM (top dose mostly 46.1 µM), most hits filed as cytotoxic; 1.6% of 360,000 active;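 also: NT is the 2HG producing partner of a matched IDH1 knockdown line; nearly all actives have a fitted effect of over 55% in size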
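A 48-hour cytotoxicity screen used HT-1080-NT cells plated 2 hours before compound delivery. ATP-based CellTiter-Glo luminescence measured viability, normalized to DMSO and no-cell controls.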
SW480 rerep: induces DNA re-replication in SW480 colon adenocarcinoma cells; Potency, µM (series often up to 46.1 µM), hits mostly activators; 1.8% of 340,000 active; SW480 DNA re-replication, Hoechst DNA content imaging, 48 h; also: nearly all actives have a fitted effect of over 55% in size
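Image-based read-out: total Hoechst fluorescence of nuclei (405 nm excitation, 500-530 nm emission), with hits raising the fraction of high-intensity nuclei. SW480 colon cells incubated 48 hr with compounds at 37 C.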
Hits are given with their value; – = inactive; ? = inconclusive; · = not tested or not shown. Calls follow the shape of the dose curve; as a rule, active = well fitted curve in the direction sought with a large enough effect; inconclusive = small, poorly fitted or top-dose-only effect, or another doubt; inactive = no such curve, though single readings can be large; an effect the other way counts as inactive or inconclusive.

SMILES	HT1080 IDH1KD tx	MCF10A rerep	KB-V1 MDR tox	KB-3-1 tox	HT1080-NT tox	SW480 rerep
CC(=O)N/N=C/c1cc(C(C)(C)C)cc(/C=N/NC(C)=O)c1O	?	14.6µM	?	–	–	3.26µM
Cc1ccc(S(=O)(=O)/N=C(/Nc2ccc([N+](=O)[O-])cc2[N+](=O)[O-])c2ccccc2)cc1	–	?	16µM	–	–	–
O=[N+]([O-])c1ccc(/C=C/C2=NN(c3ccccc3)C(c3ccco3)C2)o1 (stereo unspecified)	?	–	?	7.31µM	–	–
C=C1C=C(C(F)F)n2ncc(C(=O)NCc3ccccc3)c2N1	·	·	–	–	·	·
Cc1nnsc1C(=O)N/N=C/c1ccc2ccccc2c1O	3.7µM	?	–	–	4.1µM	?
CC1CC1C(=O)OCC(=O)Nc1cc(S(=O)(=O)N2CCCCC2)ccc1Cl (stereo unspecified)	–	–	?	–	–	–
CCc1ccccc1NC(=O)CSc1nc2n[nH]c(C)c2c(=N)n1-c1cccc(OC)c1	?	?	8.2µM	–	–	–
CCCCNC(=O)C1c2ccccc2OCC(=O)N1CCCN1CCOCC1 (stereo unspecified)	–	·	?	–	–	·
Cc1csc(NC(=O)Cc2coc3cc(C)c(C(C)C)cc23)n1	23.1µM	?	?	?	?	?
CCCc1nc(-c2cc3ccc(C)cc3[nH]c2=O)no1	–	–	11.6µM	–	–	–
C=C(C)CNC(=S)N/N=C(\C)c1ccc(OC)cc1	–	–	16µM	?	–	–
CN(c1ccccc1)S(=O)(=O)c1cccc(C(=O)NCC(c2cccs2)N2CCOCC2)c1 (stereo unspecified)	–	·	–	–	–	·
COc1cc(NC(=O)[C@H]2O[C@@H](n3cnc4c(N)ncnc43)[C@H](O)[C@@H]2O)cc(OC)c1OC	–	·	–	–	–	·
CN1CCN(c2ccc([N+](=O)[O-])cc2C(=O)c2ccc(Cl)cc2)CC1	5.17µM	11.6µM	4.61µM	2.31µM	5.8µM	8.2µM
Cc1ccc(Cl)cc1N1CCN(S(=O)(=O)c2ccc3c(c2)oc(=O)n3C)CC1	–	–	13µM	–	–	–
O=C(c1ccccc1)c1ccc(N2CCOCC2)c(F)c1	–	–	20.6µM	–	–	–
COc1cc(/C=C/C(=O)c2ccc3c(c2)OCCO3)cc(OC)c1OC	?	?	–	?	–	?
Cc1nc(NC(=O)CSc2ccc(-c3nc4ccccc4[nH]3)cn2)sc1C	?	18µM	–	–	13µM	–
Cc1cc(=O)c(C(=O)O)nn1-c1ccccc1Cl	–	–	–	–	–	–
O=C(O)C1=CC(=C(c2ccc(O)c(C(=O)O)c2)c2ccc(O)c(C(=O)O)c2)C=CC1=O	–	·	·	·	–	·
COc1ccc(C2C(C(=O)Nc3cccc(OC)c3)c3ccccc3C(=O)N2C)cc1 (stereo unspecified)	–	–	?	–	–	–
NS(=O)(=O)c1ccc(Sc2ccccn2)c([N+](=O)[O-])c1	–	–	–	–	–	–
O=[N+]([O-])c1ccc(-c2cn3ccccc3n2)cc1	–	–	?	–	–	–
O=C(Nc1ccc(S(=O)(=O)N2CCCCCC2)cc1)c1ccc(Br)o1	–	–	5.8µM	?	–	–
COc1cc(NC(=O)CSC2=Nc3ccccc3N=C(c3ccc(F)cc3)C2)cc(OC)c1	·	·	–	–	·	·
SMILES	HT1080 IDH1KD tx	MCF10A rerep	KB-V1 MDR tox	KB-3-1 tox	HT1080-NT tox	SW480 rerep
CN(C)Cc1ccc(-c2nc3cccc4c3n2CCNC4=O)cc1	·	?	–	18µM	·	?
CC(C)(C)c1ccc(OCc2ccc(C(=O)N/N=C/c3ccc(O)c(O)c3)cc2)cc1	?	?	?	?	26µM	–
COc1ccc(C2C(C(=O)Nc3cc(OC)c(OC)c(OC)c3)c3ccccc3C(=O)N2C)cc1 (stereo unspecified)	1.5µM	?	?	?	1.5µM	6.5µM
O=C1CCCc2cc3c(ccc4ccccc43)cc21	–	18µM	–	–	–	–
CC(=O)c1cc(-c2ccccc2)n(CC(=O)Nc2cccc(C)c2C)c1C	–	–	–	–	–	–
CCCCN(C(=O)c1c(CC)noc1C)c1c(N)n(CCCC)c(=O)[nH]c1=O	–	–	–	–	–	–
CCN(CC)S(=O)(=O)c1cccc(C(=O)NCCc2ccccc2)c1	–	–	9.2µM	–	–	–
Cc1cc(C(=O)COc2cccnc2[N+](=O)[O-])c(C)n1Cc1cccs1	–	?	?	?	?	–
O=C(NC(=S)Nc1ccccc1N1CCCCC1)c1ccco1	–	?	?	?	–	–
Cc1cc(-c2cc(-c3ccc(Cl)cc3)nc(N)c2C#N)co1	?	2.6µM	–	–	?	7.3µM
Cc1cc([N+](=O)[O-])nn1CC(=O)N/N=C/c1ccc(O)cc1O	?	–	–	?	?	?
COc1ccc(NC(=O)Cn2nnc(C(=O)NCc3ccccc3)c2N)c(OC)c1	?	16µM	–	?	?	?
COc1cccc(NC(=O)c2cc3c(=O)n(C)c4ccccc4c3n2C)c1	·	·	–	–	·	·
CCOC(=O)c1c(N2C(=O)Nc3cc(Cl)c(Cl)cc3N2O)sc2c1CCCCC2	?	2.3µM	–	–	?	–
COc1ccc(Nc2ncnc3sc(-c4ccccc4)cc23)cc1	–	?	21µM	?	–	–
COc1ccc(-c2nnc(CSc3nnc(-c4ccncc4)n3C3CCCCC3)o2)cc1OC	?	–	13µM	–	–	–
O=C(Nc1cccc(S(=O)(=O)NC2=NCCC2)c1)c1ccc(=O)[nH]c1	–	?	–	?	–	–
O=C(O)/C(=C\c1ccccc1)c1ccc2ccccc2c1	–	–	–	–	–	–
O=C(CN(CCc1ccccc1)S(=O)(=O)c1ccc(Cl)cc1)N/N=C/c1ccc2c(c1)OCO2	–	–	9.2µM	–	–	–
Cc1ccc(C(=O)N/N=C/c2ccc(-c3cccc(Cl)c3)o2)cn1	?	?	?	?	26µM	?
COC(=O)N/N=C/c1ccc(-c2ccccc2Cl)o1	–	–	6.5µM	?	–	–
c1ccc(-c2c[n+]3c(n2-c2ccccc2)CCC3)cc1	?	–	–	?	21µM	–
COc1ccc(/C=C/C(=O)c2ccccc2)cc1Cn1nnc2ccccc21	?	12µM	21µM	–	?	?
O=C(Nc1oc2ccc(Cl)cc2c(=O)c1-c1ccc(F)cc1)c1ccco1	–	–	–	–	–	–
Cc1ccccc1/C=N/Nc1nc2ccccc2[nH]1	–	?	–	–	–	–
SMILES	HT1080 IDH1KD tx	MCF10A rerep	KB-V1 MDR tox	KB-3-1 tox	HT1080-NT tox	SW480 rerep
O=C1NC(Cc2ccccc2)c2nc3ccc(Cl)cc3c(=O)n2-c2cc3ccccc3cc21 (stereo unspecified)	?	·	–	?	–	·
CCc1ccccc1N(C)C	·	·	–	–	·	·
Nc1nonc1-c1nc2ccccc2n1CC(=O)N/N=C\c1ccc(-c2ccc(Cl)cc2)o1	–	8.9µM	?	?	–	?
O=C1NC(Cc2ccc(O)cc2)c2nc3cc(Cl)ccc3c(=O)n2-c2cc(Cl)ccc21 (stereo unspecified)	?	?	–	?	–	–
CC(C)C(NC(=O)c1ccco1)C(=O)NCc1ccc(C(=O)O)cc1 (stereo unspecified)	–	–	–	–	–	–
O=C(c1ccccc1)N1N=C(c2ccc(F)cc2)CC1c1ccc(F)cc1 (stereo unspecified)	–	–	–	–	–	–
